# Only some compounds are listed: those with a hit (about 6.6% of all), similar ones and a draw of the others.
# RGS4 inhibitor: inhibitors of human regulator of G protein signaling 4; Transcreener GDP fluorescence polarization, RGS4-accelerated GTP hydrolysis; P49798; Potency, µM (highest dose often 114 µM), for the others: at the highest dose activity change, negative = inhibition, actives largely listed as inhibitors; AID 504845; 390,000 compounds, 0.039% hits; note: % is set by controls: 0 for no effect and ±100 for the full control effect; nearly all actives have a fitted effect of over 75% in size
# Target sequence (P49798 whole entry, looked up): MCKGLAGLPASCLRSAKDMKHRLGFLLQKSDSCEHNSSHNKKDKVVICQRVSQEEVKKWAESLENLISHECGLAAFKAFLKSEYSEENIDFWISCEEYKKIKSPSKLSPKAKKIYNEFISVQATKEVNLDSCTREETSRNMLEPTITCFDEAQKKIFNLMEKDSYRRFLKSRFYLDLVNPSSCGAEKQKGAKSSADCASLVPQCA
#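 MLSMR compounds (23 nl, pin-transferred) preincubated 10 min at room temperature with a 500nM (2x) first reagent, then RGS4 at 900nM (2x) plus Transcreener GDP mix added; fluorescence polarization (620/688 nm) read before and after 90 min at 30 °C.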
# MCF10A rerep: DNA re-replication induction in MCF 10a cells. MCF 10A DNA re-replication, Hoechst nuclear intensity, 48 h. Potency, µM (series often up to 46.1 µM), for the others: at the top dose activity, positive = re-replication, usual class: activators. 350,000 compounds, 2.9% hits; note: % of control where 0% means no effect; nearly all actives have a fitted effect of over 50% in size
# SW480 rereplic: DNA re-replication induction in SW480 cells; 340,000 compounds, 1.8% hits; SW480 DNA re-replication, Hoechst DNA content imaging, 48 h; AID 624297; Potency, µM (top dose mostly 46.1 µM), without a hit: at the top dose re-replication activation, actives largely listed as activators; note: % of control where 0% means no effect; nearly all actives have a fitted effect of over 55% in size
#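 Hoechst fluorescence of nuclei (405 nm excitation, 500-530 nm emission) measured by plate-scanning imager after 48 hr compound exposure at 37 C; re-replication scored as increased number of nuclei with elevated intensity.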
# KB-V1 cytotox: kills drug-selected multidrug resistant KB-V1 cells; KB-V1 MDR cells viability, CellTiter-Glo, 72 h; Potency, µM (top dose mostly 46.1 µM), hits mostly cytotoxic; 400,000 compounds, 3.4% hits; AID 1347076; note: % is set by controls: 0 for no effect and ±100 for the full control effect; nearly all actives have a fitted effect of over 60% in size
#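 KB-V1, DMEM (no phenol red) + 10% FBS; cpd pin-transferred, titration series; 72 h, 37 degrees C; CellTiter-Glo, luminescence. Data normalized, curve-fit.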
# PTAP TSG101 blk: blocks PTAP/TSG101 interaction to inhibit HIV-1 budding | Fluorescence polarization, FITC-PTAP peptide / Tsg101 binding | Potency, µM (doses to about 115 µM), without a hit: at the top dose activity change, negative = inhibition, most hits filed as inhibitors | 340,000 tested, under 10 active; active = well fitted inhibition curve with a large enough effect in the main read-out, with a control signal flat, not every such curve was filed as active; inconclusive = small, poorly fitted or top-dose-only effect, or effect the other way, or a change in a side signal; inactive = no such curve, though single readings can be large or run the other way; note: % of control where 0% means no effect
# Target sequence (Q99816 whole entry, looked up): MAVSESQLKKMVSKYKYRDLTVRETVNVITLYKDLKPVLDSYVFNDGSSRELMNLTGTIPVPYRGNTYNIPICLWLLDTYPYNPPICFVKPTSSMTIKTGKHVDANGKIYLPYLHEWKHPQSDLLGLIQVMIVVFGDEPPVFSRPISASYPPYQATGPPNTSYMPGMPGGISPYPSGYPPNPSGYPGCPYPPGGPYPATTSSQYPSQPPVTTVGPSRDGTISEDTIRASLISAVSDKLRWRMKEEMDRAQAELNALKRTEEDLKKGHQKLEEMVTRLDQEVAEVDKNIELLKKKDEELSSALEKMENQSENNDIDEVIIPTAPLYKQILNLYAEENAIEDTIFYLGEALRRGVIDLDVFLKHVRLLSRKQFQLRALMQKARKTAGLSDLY
#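 Steps: Tsg101 binding domain dispensed (10 uM final), compounds pinned in DMSO, FITC-labeled PTAP-motif peptide added (50 nM final); after 20 min binding at room temperature, polarization measured.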
# KB-3-1 tox: kills parental KB-3-1 adenocarcinoma cells | KB-3-1 viability, CellTiter-Glo ATP luminescence, 72 h | Potency, µM (series often up to 46.1 µM), most hits filed as cytotoxic | 400,000 compounds, 1.4% hits | AID 1347075; note: % is set by controls: 0 for no effect and ±100 for the full control effect; nearly all actives have a fitted effect of over 60% in size
#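 Parental KB-3-1 adenocarcinoma cells in phenol-red-free DMEM with 10% FBS were pin-treated with compounds at several concentrations, incubated 72 h at 37 °C, and viability read by CellTiter-Glo luminescence; concentration-effect curves were fitted after normalization.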
# Numbers without * were called inactive; i = inactive; ? = inconclusive; nt = no result given; [ ] = another dose, or the depositor's remark. Unless noted, calls come from the whole dose curve; as a rule, active = well fitted curve in the direction sought with a large enough effect; inconclusive = small, poorly fitted or top-dose-only effect, or another doubt; inactive = no such curve, though single readings can be large; an effect the other way counts as inactive or inconclusive. Potency is the fitted concentration of half-maximal effect.
SMILES,RGS4 inhibitor,MCF10A rerep,SW480 rereplic,KB-V1 cytotox,PTAP TSG101 blk,KB-3-1 tox
Cc1cc(-c2ccc(S(=O)(=O)NCc3ccccc3Cl)s2)on1,-7.7%,nt,nt,i,nt,i
CCCCCCCCCCCCCCCC[n+]1ccc(C)cc1,nt,nt,nt,?,nt,1.64µM*
CCC(=O)Oc1ccc(C/C(=N\O)c2ccc(O)cc2O)o1,-26.4%,14.6µM*,?,i,-6.6%,i
O=C(CN1CCN(c2ncc(C(F)(F)F)cc2Cl)CC1)N1CCN(c2ncc(C(F)(F)F)cc2Cl)CC1,26.1%,?,?,i,-5.5%,?
CCC(=O)Nc1cccc(C(=O)/C=C/c2cccs2)c1,-12.4%,24.2%,?,i,-2.6%,i
CCCC(=O)O[C@]1(C(=O)CCl)[C@H](C)C[C@@H]2[C@H]3CCC4=CC(=O)C=C[C@]4(C)[C@@]3(F)C(=O)C[C@@]21C,nt,-3.5%,7.1%,nt,nt,nt
CC(=NCCc1c(C)[nH]c2ccc(OCc3ccccc3)cc12)C1=C(O)CC(c2ccccc2)CC1=O (stereo unspecified),-15.7%,1.0%,2.3%,?,-2.9%,i
CN(C)CCCNc1c2c(nc3ccccc13)CCC2,?,3.6%,-12.6%,i,-3.9%,?
COc1cccc(CNC(=O)c2cc3c(s2)-c2c(C)cccc2OC3)c1,?,nt,nt,i,nt,i
CC(=O)Nc1ccc(SCC(=O)c2cc(C)n(-c3ccccc3)c2C)cc1,9.8%,0.3%,-1.9%,?,-7.6%,i
CCSc1nc(-c2ccc(Cl)cc2)nc2c1Cc1c(CO)cnc(C)c1O2,20.9%,nt,nt,?,nt,i
COc1cc(SC)ccc1C(=O)Nc1ccc(Br)cn1,13.6%,?,-1.6%,18.4µM*,-3.1%,?
O=C(Cn1c(SCCOc2ccc(Cl)cc2)nc2ccccc21)N1CCCCC1,-8.2%,nt,nt,i,nt,i
COc1ccccc1NC(=O)CSc1nc2ccccc2n1C(C)=O,24.4%,17.3%,0.4%,16.4µM*,-6.5%,i
O=C(c1cn(-c2ccccc2)nc1-c1cccs1)N1CCN(c2ccccc2)CC1,-6.6%,6.51µM*,2.91µM*,?,-6.8%,8.2µM*
Cc1ccc2cc(-c3noc(C(C)(C)C)n3)c(=O)[nH]c2c1,-14.9%,7.2%,0.6%,18.4µM*,-10.3%,i
Oc1ccc(C=NNc2ccccn2)c(O)c1,-2.7%,16.4µM*,?,i,-0.5%,?
COCCNC(=O)CSc1nc2ccc(N3CCOCC3)cc2c(=O)n1Cc1ccc(OC)cc1,?,?,?,i,-1.8%,i
CCOC(=O)CC1COc2ccccc2N1C(=O)c1ccc(C)cc1 (stereo unspecified),-0.7%,3.8%,-12.0%,18.4µM*,-1.4%,i
O=C(c1ccc2c(c1)N(Cc1ccc(Cl)cc1)C(=O)c1ccccc1S2(=O)=O)N1CCCC1,13.0%,nt,nt,i,nt,i
COc1ccc(OCC(=O)OCC(=O)NC2CCCCC2C)cc1 (stereo unspecified),0.5%,-1.4%,-19.0%,?,-1.6%,i
Cc1ccc(NC(=O)CC2Sc3ccccc3NC2=O)c(C)c1 (stereo unspecified),-10.0%,nt,nt,?,nt,16.4µM*
CCc1cc(-c2nnn(CCC3COCCO3)c2CC)ccc1-c1cn(Cc2ccccc2)nn1 (stereo unspecified),nt,nt,nt,1.84µM*,nt,?
COc1ccc(NC(=O)c2cccc(Oc3ccc([N+](=O)[O-])cc3Cl)c2)cc1,8.7%,6.51µM*,?,?,-1.2%,?
Cc1cc(C(=O)CSc2nc(N)cc(=O)[nH]2)ccc1F,1.7%,13µM*,7.0%,i,-1.7%,i
SMILES,RGS4 inhibitor,MCF10A rerep,SW480 rereplic,KB-V1 cytotox,PTAP TSG101 blk,KB-3-1 tox
COc1ccc(C2=Nn3c(nnc3-c3ccccc3F)SC2)cc1OC1CCOC1 (stereo unspecified),-13.4%,?,10.3µM*,20.6µM*,0.3%,2.06µM*
O=C(CN1C(=O)CCSc2ccccc21)Nc1ccc(C(F)(F)F)cc1,2.9%,nt,nt,?,nt,?
CC(C)(C)C(=O)Cn1c(=O)n(-c2ccccc2)c(=O)c2c3c(sc21)CCC3,12.5%,nt,nt,i,nt,i
CCc1ccccc1NC(=O)CCNS(=O)(=O)c1ccc2c(c1)CCCC(=O)N2,-3.4%,nt,nt,i,nt,i
CCN(C(=O)CSc1nc2ccccc2c2nc(CCn3c(C)nc4ccccc43)nn12)c1cccc(C)c1,-38.1%,nt,nt,i,nt,i
CC=C1C2C=C(C)CC1(N)c1ccc(=O)[nH]c1C2 (stereo unspecified),i,nt,nt,nt,nt,nt
CCc1ccccc1NC(=O)c1cn(C)c(=O)c2ccccc12,-7.7%,nt,nt,?,nt,i
COC(=O)c1ccc(NC(=O)CC(=O)Nc2ccc(C(=O)OC)cc2)cc1,-14.9%,14.6µM*,-2.1%,i,-2.6%,i
CCOC(=O)Cn1cc(C#N)c2ccccc21,-14.7%,-1.0%,-11.6%,i,-0.2%,i
COC(=O)/C(N=Nc1cccc(C(F)(F)F)c1)=C(\C)O,14.3%,3.5%,0.7%,5.8µM*,-8.3%,?
Cn1nc(C(F)(F)F)c(/C=N/OC(=O)c2ccccc2)c1Sc1ccc(Cl)cc1,-28.1%,2.3%,?,i,0.9%,?
O=C(NCc1ccc2c(c1)OCO2)C1CC(c2ccc(Cl)c(Cl)c2)=NO1 (stereo unspecified),1.5%,2.59µM*,0.2%,i,-3.4%,i
COc1ccc(OC)c(CNC(=O)c2cc(S(=O)(=O)N3CCC(C)CC3)cn2C)c1,13.9%,nt,nt,?,nt,i
Cc1c(C(=O)Nc2ccc(F)c(C(F)(F)F)c2)sc2nc(-c3ccccc3)cn12,-1.9%,nt,nt,nt,nt,nt
NS(=O)(=O)c1ccc(N=Nc2c(-c3ccccc3)[nH]n(-c3nc(-c4ccccc4)cs3)c2=O)cc1,4.5%,?,2.91µM*,20.6µM*,-2.2%,?
CCN(Cc1ccccc1)S(=O)(=O)c1ccc(-c2coc(C)n2)cc1,-29.8%,nt,nt,?,nt,i
CCOc1cccc2cc(-c3nc4sc5c(c4c(=O)[nH]3)CCC(C(C)(C)C)C5)c(=O)oc12 (stereo unspecified),30.3%,nt,nt,nt,nt,nt
CCOC(=O)c1c(NC(C)=O)c2c3c(sc2n1Cc1ccc(Cl)cc1)CCCC3,7.2%,nt,nt,nt,nt,nt
O=C(c1ccco1)N1CCN(C(=O)c2ccco2)CC1,nt,nt,nt,i,nt,i

# Screening data as filed in PubChem BioAssay.
